# Laboratory results from PubChem BioAssay (EPA / NIEHS).
# Results filed as inconclusive are left out. Active and inactive are the calls of the source. How the source made its calls, unless noted: active means hit-call score of the fitted dose curve at least 0.9, where 1 is the maximum; inactive means score below 0.9.
# Key:
# [1] = ATG_CRE_CIS: Attagene CIS-FACTORIAL HepG2 Assay for human cAMP Responsive Element (CRE) binding protein 3 (AID 2282926); settings: HepG2 CRE cis-reporter, Attagene multiplexed mRNA; actives raise or lower the signal
# In short: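 Endogenous CRE-binding activity in HepG2 is reported through a cis-regulated transfected reporter. Following a day of exposure, mRNA levels are determined by reverse transcription PCR and fluorescent fragment analysis; fits run in both directions versus DMSO.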
# [2] = molecular target: Aryl hydrocarbon receptor (Homo sapiens) (UniProt P35869); assay: ATG_Ahr_CIS: Attagene CIS-FACTORIAL HepG2 Assay for human Aryl Hydrocarbon Receptor (Ahr) (AID 2282930); settings: HepG2 AhR cis-factorial reporter transcription; actives raise or lower the signal
# In short: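 HepG2, transient MRTU (cis) transfection, 24 h exposure. RNA → cDNA → PCR → 6-FAM primer extension → HpaI 2 h 37 C → CE. Fit: bidirectional, DMSO baseline.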
# [3] = molecular target: Hepatocyte nuclear factor 3-beta (Homo sapiens) (UniProt Q9Y261); assay: ATG_FoxA2_CIS: Attagene CIS-FACTORIAL HepG2 Assay for human Forkhead box A2 (FOXA2) (AID 2282942); settings: HepG2 cis-reporter transcription factor activity, 24 h; actives raise or lower the signal
# In short: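 Measured: reporter mRNA induction or loss in HepG2 transiently carrying multiple cis-regulated reporter units, 24 h after dosing. Quantified by RT-PCR plus capillary electrophoresis, normalised to DMSO.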
# [4] = molecular target: Paired box protein Pax-6 (Homo sapiens) (UniProt P26367); assay: ATG_Pax6_CIS: Attagene CIS-FACTORIAL HepG2 Assay for human Paired Box 6 (PAX6) (AID 2282956); settings: HepG2 CIS-FACTORIAL PAX6 reporter transcription, RNA readout; actives raise or lower the signal
# In short: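 HepG2 cells transiently transfected with multiplexed cis-promoter reporter units (endogenous TF activity) were dosed for 24 h. Reporter mRNA was quantified by RT-PCR, 6-FAM labeling, HpaI digestion and capillary electrophoresis; bidirectional fitting versus DMSO baseline.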
# [5] = molecular target: Transcription factor Sp1 (Homo sapiens) (UniProt P08047); assay: ATG_Sp1_CIS: Attagene CIS-FACTORIAL HepG2 Assay for human Specificity Protein 1 (Sp1) (AID 2282961); settings: HepG2 Sp1 cis-reporter transcription, actives raise or lower the signal
# In short: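 Endpoint reflects endogenous Sp1 transcriptional activity, not an exogenous fusion protein: HepG2 cells with transfected cis-regulated reporters, 24 h dosing, RT-PCR/capillary electrophoresis mRNA read-out, DMSO-normalised bidirectional fit.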
# [6] = ATG_SREBP_CIS: Attagene CIS-FACTORIAL HepG2 Assay for human Sterol Regulatory Element Binding (SREBP) (AID 2282962); settings: HepG2 Attagene cis-factorial SREBP reporter, mRNA; actives raise or lower the signal
# In short: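 HepG2 cells transiently transfected with multiplexed cis-element reporter units report endogenous transcription factor activity. After 24 h of chemical exposure, reporter mRNA was quantified by RT-PCR, 6-FAM labelling, HpaI digestion and capillary electrophoresis; bidirectional fits used DMSO as baseline.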
# [7] = molecular target: Signal transducer and activator of transcription 3 (Homo sapiens) (UniProt P40763); assay: ATG_STAT3_CIS: Attagene CIS-FACTORIAL HepG2 Assay for human Signal Transducer and Activator of Transcription 3 (STAT3) (AID 2282963); settings: HepG2, Attagene cis-factorial STAT3 reporter transcription; actives raise or lower the signal
# In short: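 After a 24 h compound incubation, total RNA from MRTU-transfected HepG2 cells was converted to cDNA and reporter sequences PCR-amplified, labelled and profiled by capillary electrophoresis. Gain and loss of signal were referenced to DMSO.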
# [8] = ATG_TA_CIS: Attagene CIS-FACTORIAL HepG2 Assay for human TA Basal Promoter (AID 2282964); settings: HepG2 Attagene CIS-factorial TA basal promoter reporter; actives raise or lower the signal
# In short: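 Background-control readout: TA basal promoter reporter mRNA, fitted in both directions relative to DMSO. Measured by RT-PCR and capillary electrophoresis 24 hours after treating HepG2 human liver cells transiently carrying multiplexed cis-regulated reporter constructs.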
# [9] = ATG_TCF_b_cat_CIS: Attagene CIS-FACTORIAL HepG2 Assay for human T-Cell-Factor with beta-catenin (TCF/b-cat) (AID 2282965); settings: HepG2 TCF/beta-catenin cis-reporter transcription, actives raise or lower the signal
# In short: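 Measured: reporter mRNA in HepG2 transiently transfected with cis-promoter reporter units, 24 h after chemical addition. Fitting was bidirectional, DMSO as negative control.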
# [10] = ATG_TAL_CIS: Attagene CIS-FACTORIAL HepG2 Assay for human TAL Basal Promoter (AID 2282966); settings: HepG2 Attagene cis-factorial TAL promoter reporter; actives raise or lower the signal;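 further: background control endpoint measuring basal TAL promoter reporter mRNA not a specific factor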
# In short: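 In this cell-based multiplex, HepG2 liver cells bearing cis-promoter reporter constructs are dosed for 24 hours. Total RNA is reverse-transcribed and amplified, labelled fragments are sized by capillary electrophoresis, and signal changes are fitted bidirectionally versus DMSO.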
# [11] = ATG_TGFb_CIS: Attagene CIS-FACTORIAL HepG2 Assay for human Transforming Growth Factor (TGF) (AID 2282967); settings: HepG2 Attagene CIS TGFb reporter, mRNA transcription; actives raise or lower the signal
# In short: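 Endogenous TGFB1-linked transcription factor activity read as reporter mRNA via RT-PCR and capillary electrophoresis, 24 h after dosing transiently transfected HepG2 cells. Gain or loss of signal fitted relative to DMSO.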
# [12] = ATG_VDRE_CIS: Attagene CIS-FACTORIAL HepG2 Assay for human Vitamin D Receptor Element (VDRE) (AID 2282968); settings: HepG2 VDRE cis-reporter transcription, actives raise or lower the signal
# In short: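 In transiently transfected HepG2 liver cells, gain or loss of reporter mRNA after 24 h exposure is scored relative to DMSO, using fluorescence detection by capillary electrophoresis of RT-PCR products.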
# [13] = molecular target: X-box-binding protein 1 (Homo sapiens) (UniProt P17861); assay: ATG_Xbp1_CIS: Attagene CIS-FACTORIAL HepG2 Assay for human X-box Binding Protein 1 (XBP1) (AID 2282972); settings: HepG2 XBP1 cis-element reporter, Attagene multiplex; actives raise or lower the signal
# In short: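 HepG2 cells transiently transfected with cis-regulated multiple reporter transcription units; endogenous transcription factor activity measured 24 hours after chemical dosing. Reporter mRNA quantified by RT-PCR, 6-FAM primer extension, HpaI digestion and capillary electrophoresis; bidirectional fitting versus DMSO.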
# [14] = ATG_M_32_TRANS: Attagene TRANS-FACTORIAL HepG2 Assay for M32 Transcription Factor (Internal Marker) (AID 2282984; active means hit-call score of the fitted dose curve at least 0.9, where 1 is the maximum;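 further: transcript level of a background control reporter unit measured by RT-PCR and capillary electrophoresis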); settings: HepG2 Attagene TRANS M32 internal marker reporter
# In short: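 Using transiently transfected HepG2 cells exposed to test chemicals for 24 h, reporter transcripts are converted to labelled cDNA fragments and quantified by capillary electrophoresis. DMSO defines the activity baseline.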
# [15] = molecular target: Transcriptional activator Myb (Homo sapiens) (UniProt P10242); assay: ATG_Myb_CIS: Attagene CIS-FACTORIAL HepG2 Assay for human Myeloblastosis (Myb) Proto-Oncogene Transcription Factor (AID 2282986); settings: HepG2 Attagene CIS-FACTORIAL Myb reporter transcription; actives raise or lower the signal
# In short: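 In this HepG2 transient-transfection format, cis-regulated reporter mRNA is quantified 24 h post-dosing by RT-PCR with capillary electrophoresis, fitted bidirectionally to DMSO baseline.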
# [16] = molecular target: Nuclear respiratory factor 1 (Homo sapiens) (UniProt Q16656); assay: ATG_NRF1_CIS: Attagene CIS-FACTORIAL HepG2 Assay for human Nuclear Respiratory Factor 1 (NRF1) Orphan Gene (AID 2282987); settings: HepG2 NRF1 cis-element reporter, Attagene multiplex; actives raise or lower the signal
# In short: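 Using DMSO as baseline, gain- or loss-of-signal was fitted for reporter mRNA levels in HepG2 cells transiently transfected with cis-regulated reporter units. Samples were taken 24 h after dosing and read by RT-PCR with capillary electrophoresis.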
# [17] = ATG_NFI_CIS: Attagene CIS-FACTORIAL HepG2 Assay for human Nuclear Factor I (NFI) (AID 2282989); settings: HepG2 cis-regulatory reporter, NFI response element transcription; actives raise or lower the signal
# In short: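 Reporter transcripts were measured by RT-PCR with fluorescent primer extension and capillary electrophoresis 24 h post-treatment. HepG2 cells carried transiently transfected cis-regulated reporter constructs reporting endogenous factor activity; gain or loss fitted against DMSO baseline.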
# [18] = molecular target: Myc proto-oncogene protein (Homo sapiens) (UniProt P01106); assay: ATG_Myc_CIS: Attagene CIS-FACTORIAL HepG2 Assay for human Myelocytomatosis (Myc) Proto-Oncogene Transcription Factor (AID 2282990); settings: HepG2, Attagene cis-reporter transcription factor activity; actives raise or lower the signal
# In short: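 Cells of the HepG2 human liver line bear multiple cis-driven reporter transcription units. Reporter mRNA after 24 h exposure is reverse-transcribed, amplified, labelled and resolved by capillary electrophoresis, with gain- or loss-of-signal fitting relative to DMSO.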
# [19] = ATG_NF_kB_CIS: Attagene CIS-FACTORIAL HepG2 Assay for human Nuclear Factor Kappa B (NF-kB) (AID 2282991); settings: HepG2 Attagene cis-factorial NF-kB reporter mRNA; actives raise or lower the signal
# In short: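 Endpoint from a 52-component multiplexed HepG2 reporter panel: cis-regulated transcription units transiently transfected, 24 h dosing, reporter mRNA quantified by RT-PCR and capillary electrophoresis, scored as increase or decrease against DMSO.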
# [20] = ATG_Oct_MLP_CIS: Attagene CIS-FACTORIAL HepG2 Assay for human Octamer-Binding Transcription Factor (Oct) (AID 2282993); settings: HepG2 Attagene cis-factorial Oct reporter, mRNA; actives raise or lower the signal
# In short: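 Readout is reporter transcript level from RT-PCR with fluorescent primer extension and capillary electrophoresis, fitted in both directions against DMSO. Transfected HepG2 reporter units report endogenous factor activity after 24 h dosing.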
# Myc proto-oncogene protein (Homo sapiens), sequence (P01106 whole entry, looked up): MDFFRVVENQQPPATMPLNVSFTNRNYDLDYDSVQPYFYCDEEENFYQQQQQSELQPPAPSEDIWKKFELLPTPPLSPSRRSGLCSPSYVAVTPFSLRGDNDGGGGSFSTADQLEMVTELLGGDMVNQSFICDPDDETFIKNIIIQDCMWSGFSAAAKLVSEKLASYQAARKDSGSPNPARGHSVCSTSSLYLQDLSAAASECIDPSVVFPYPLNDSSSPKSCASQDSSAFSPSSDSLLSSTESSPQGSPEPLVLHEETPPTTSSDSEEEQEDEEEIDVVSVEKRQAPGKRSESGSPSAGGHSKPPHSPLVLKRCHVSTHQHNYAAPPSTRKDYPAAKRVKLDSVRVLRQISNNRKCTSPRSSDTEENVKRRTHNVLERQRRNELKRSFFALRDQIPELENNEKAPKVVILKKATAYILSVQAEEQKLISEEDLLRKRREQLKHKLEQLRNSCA
# Transcription factor Sp1 (Homo sapiens), sequence (P08047 whole entry, looked up, the tested form may be a part): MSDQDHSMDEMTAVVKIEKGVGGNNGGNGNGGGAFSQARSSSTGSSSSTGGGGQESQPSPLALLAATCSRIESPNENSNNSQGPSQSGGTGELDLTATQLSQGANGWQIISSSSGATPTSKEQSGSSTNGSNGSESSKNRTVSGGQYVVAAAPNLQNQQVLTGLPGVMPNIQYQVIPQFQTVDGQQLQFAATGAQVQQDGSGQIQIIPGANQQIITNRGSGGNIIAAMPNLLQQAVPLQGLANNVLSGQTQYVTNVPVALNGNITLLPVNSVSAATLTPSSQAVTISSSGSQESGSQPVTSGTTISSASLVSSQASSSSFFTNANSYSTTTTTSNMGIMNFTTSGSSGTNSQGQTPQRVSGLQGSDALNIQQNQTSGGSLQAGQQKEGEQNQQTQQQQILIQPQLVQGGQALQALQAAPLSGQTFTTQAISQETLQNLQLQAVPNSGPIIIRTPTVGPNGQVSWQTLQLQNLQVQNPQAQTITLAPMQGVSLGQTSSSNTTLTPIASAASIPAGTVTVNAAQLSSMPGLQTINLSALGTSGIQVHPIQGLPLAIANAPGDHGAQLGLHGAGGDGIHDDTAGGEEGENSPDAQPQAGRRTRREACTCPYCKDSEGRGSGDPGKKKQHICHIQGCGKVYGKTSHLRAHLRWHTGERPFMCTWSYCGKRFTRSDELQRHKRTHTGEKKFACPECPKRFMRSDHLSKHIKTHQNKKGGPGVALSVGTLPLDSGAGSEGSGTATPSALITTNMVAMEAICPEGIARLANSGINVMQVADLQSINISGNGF
# Nuclear respiratory factor 1 (Homo sapiens), sequence (Q16656 whole entry, looked up): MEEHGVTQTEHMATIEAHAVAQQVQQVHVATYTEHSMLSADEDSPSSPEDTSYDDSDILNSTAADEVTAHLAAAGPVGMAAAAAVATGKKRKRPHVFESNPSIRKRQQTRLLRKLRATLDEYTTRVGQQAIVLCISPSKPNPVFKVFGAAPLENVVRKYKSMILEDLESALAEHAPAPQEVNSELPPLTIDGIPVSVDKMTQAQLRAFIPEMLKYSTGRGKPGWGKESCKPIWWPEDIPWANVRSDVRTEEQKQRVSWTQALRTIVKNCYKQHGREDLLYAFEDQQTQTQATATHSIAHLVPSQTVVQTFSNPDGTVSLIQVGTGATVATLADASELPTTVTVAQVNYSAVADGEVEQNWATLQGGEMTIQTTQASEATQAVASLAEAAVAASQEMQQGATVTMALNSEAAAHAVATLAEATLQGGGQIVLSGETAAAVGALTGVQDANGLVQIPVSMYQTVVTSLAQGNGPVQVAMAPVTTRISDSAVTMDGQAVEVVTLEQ
# Paired box protein Pax-6 (Homo sapiens), sequence (P26367 whole entry, looked up): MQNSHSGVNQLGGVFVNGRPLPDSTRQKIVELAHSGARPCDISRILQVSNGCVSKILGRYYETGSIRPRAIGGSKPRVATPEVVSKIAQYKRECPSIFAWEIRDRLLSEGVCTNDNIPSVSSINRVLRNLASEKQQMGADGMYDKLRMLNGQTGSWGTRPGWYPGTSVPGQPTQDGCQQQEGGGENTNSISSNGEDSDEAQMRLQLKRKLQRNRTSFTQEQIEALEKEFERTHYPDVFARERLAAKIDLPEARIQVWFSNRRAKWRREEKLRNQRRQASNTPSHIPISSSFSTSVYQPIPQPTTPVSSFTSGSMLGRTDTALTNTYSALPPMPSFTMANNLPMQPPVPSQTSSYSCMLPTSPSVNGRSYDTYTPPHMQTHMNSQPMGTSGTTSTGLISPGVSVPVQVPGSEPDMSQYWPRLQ
# Signal transducer and activator of transcription 3 (Homo sapiens), sequence (P40763 whole entry, looked up): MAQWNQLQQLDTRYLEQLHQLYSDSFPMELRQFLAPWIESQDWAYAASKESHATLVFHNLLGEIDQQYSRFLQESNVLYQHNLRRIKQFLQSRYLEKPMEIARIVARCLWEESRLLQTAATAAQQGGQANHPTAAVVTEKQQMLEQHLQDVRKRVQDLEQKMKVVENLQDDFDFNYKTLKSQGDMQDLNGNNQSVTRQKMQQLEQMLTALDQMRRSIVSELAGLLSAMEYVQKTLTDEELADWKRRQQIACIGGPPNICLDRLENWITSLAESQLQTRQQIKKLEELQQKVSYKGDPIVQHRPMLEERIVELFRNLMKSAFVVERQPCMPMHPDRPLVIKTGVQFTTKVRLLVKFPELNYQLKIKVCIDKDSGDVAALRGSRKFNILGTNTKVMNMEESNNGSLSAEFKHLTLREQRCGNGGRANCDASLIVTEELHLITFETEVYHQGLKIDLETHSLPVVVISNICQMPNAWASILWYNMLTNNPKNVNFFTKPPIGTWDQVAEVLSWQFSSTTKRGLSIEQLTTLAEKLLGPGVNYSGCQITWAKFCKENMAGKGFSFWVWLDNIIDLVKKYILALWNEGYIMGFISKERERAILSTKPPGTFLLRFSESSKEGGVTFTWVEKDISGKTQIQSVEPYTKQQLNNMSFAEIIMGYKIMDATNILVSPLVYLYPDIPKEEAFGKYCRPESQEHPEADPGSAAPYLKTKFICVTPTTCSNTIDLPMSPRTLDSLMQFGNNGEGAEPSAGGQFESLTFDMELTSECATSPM
# Aryl hydrocarbon receptor (Homo sapiens), sequence (P35869 whole entry, looked up): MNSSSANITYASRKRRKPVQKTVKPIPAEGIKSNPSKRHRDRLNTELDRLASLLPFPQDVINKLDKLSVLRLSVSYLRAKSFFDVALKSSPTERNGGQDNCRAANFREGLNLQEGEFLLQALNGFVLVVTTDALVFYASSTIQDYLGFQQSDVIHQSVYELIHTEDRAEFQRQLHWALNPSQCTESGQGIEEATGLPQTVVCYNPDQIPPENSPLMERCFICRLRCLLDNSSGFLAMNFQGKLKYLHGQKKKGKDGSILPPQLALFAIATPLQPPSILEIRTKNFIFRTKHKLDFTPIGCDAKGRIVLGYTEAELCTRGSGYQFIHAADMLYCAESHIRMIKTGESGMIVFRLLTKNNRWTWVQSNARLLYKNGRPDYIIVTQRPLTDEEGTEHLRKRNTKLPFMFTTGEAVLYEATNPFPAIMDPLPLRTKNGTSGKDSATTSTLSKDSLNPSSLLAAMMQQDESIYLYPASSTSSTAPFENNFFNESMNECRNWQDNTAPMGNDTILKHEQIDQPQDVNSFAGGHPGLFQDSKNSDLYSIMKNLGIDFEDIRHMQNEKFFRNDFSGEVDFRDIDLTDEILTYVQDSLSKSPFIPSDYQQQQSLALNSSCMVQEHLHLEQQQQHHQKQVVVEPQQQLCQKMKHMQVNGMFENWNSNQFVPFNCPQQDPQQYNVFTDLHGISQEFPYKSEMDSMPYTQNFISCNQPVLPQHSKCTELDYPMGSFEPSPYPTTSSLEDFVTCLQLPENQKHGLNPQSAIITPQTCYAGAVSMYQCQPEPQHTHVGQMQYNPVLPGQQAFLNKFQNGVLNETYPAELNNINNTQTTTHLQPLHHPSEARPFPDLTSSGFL
# Hepatocyte nuclear factor 3-beta (Homo sapiens), sequence (Q9Y261 whole entry, looked up): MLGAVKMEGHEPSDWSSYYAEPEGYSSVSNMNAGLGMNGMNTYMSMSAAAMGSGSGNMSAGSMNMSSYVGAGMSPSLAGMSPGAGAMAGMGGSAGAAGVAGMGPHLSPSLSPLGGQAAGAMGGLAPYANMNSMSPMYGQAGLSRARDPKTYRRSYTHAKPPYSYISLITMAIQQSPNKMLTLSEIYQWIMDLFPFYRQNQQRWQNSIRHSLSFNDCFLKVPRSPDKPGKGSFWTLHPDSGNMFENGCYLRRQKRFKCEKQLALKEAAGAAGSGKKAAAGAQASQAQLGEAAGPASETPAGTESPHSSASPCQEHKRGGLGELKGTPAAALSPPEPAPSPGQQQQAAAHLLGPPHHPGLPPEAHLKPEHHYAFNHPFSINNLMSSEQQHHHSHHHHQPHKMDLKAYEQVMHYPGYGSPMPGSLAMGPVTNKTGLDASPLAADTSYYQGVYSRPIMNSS
# X-box-binding protein 1 (Homo sapiens), sequence (P17861 whole entry, looked up): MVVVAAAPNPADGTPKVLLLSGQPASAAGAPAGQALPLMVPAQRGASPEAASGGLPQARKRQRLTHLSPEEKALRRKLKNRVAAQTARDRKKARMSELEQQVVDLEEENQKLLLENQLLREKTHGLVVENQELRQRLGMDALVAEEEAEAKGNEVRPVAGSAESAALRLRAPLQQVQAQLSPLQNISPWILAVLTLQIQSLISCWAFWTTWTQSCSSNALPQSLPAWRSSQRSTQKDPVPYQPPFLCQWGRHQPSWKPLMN
structure (smiles),measurement,setting,value
CCc1cc(C)cc(CC)c1-c1c(OC(=O)C(C)(C)C)n2n(c1=O)CCOCC2,outcome,[1],inactive
same,outcome,[2],inactive
same,outcome,[3],inactive
same,outcome,[4],inactive
same,outcome,[5],inactive
same,outcome,[6],inactive
same,outcome,[7],inactive
same,outcome,[8],inactive
same,outcome,[9],inactive
same,outcome,[10],inactive
same,outcome,[11],inactive
same,outcome,[12],inactive
same,outcome,[13],inactive
same,outcome,[14],inactive
same,outcome,[15],inactive
same,outcome,[16],inactive
same,outcome,[17],inactive
same,outcome,[18],inactive
same,outcome,[19],inactive
same,outcome,[20],inactive
CNC(=N[N+](=O)[O-])NCC1CCOC1 (centres undefined),outcome,[1],inactive
same,outcome,[2],inactive
same,outcome,[5],inactive
same,outcome,[6],inactive
same,outcome,[8],inactive
same,outcome,[9],inactive
same,outcome,[10],inactive
same,outcome,[11],inactive
same,outcome,[12],inactive
same,outcome,[13],inactive
same,outcome,[14],inactive
same,outcome,[15],inactive
same,outcome,[16],inactive
same,outcome,[17],inactive
same,outcome,[19],inactive
same,outcome,[20],inactive
C[N+](C)(C)CC(=O)[O-],outcome,[1],inactive
same,outcome,[2],inactive
same,outcome,[3],inactive
same,outcome,[4],inactive
same,outcome,[5],inactive
same,outcome,[6],inactive
same,outcome,[7],inactive
same,outcome,[8],inactive
same,outcome,[9],inactive
same,outcome,[10],inactive
same,outcome,[11],inactive
same,outcome,[13],inactive
same,outcome,[15],inactive
same,outcome,[16],inactive
same,outcome,[17],inactive
same,outcome,[18],inactive
same,outcome,[20],inactive
CSc1nc(N=[N+]=[N-])nc(NC(C)C)n1,outcome,[1],inactive
same,outcome,[2],inactive
same,outcome,[3],inactive
same,outcome,[5],inactive
same,outcome,[6],inactive
same,outcome,[7],inactive
same,outcome,[8],inactive
same,outcome,[9],inactive
same,outcome,[10],inactive
same,outcome,[11],inactive
same,outcome,[12],inactive
same,outcome,[14],inactive
same,outcome,[15],inactive
same,outcome,[16],inactive
same,outcome,[17],inactive
same,outcome,[19],inactive
same,outcome,[20],inactive
[Cl-].[Cl-].[Cl-].[Yb+3],outcome,[1],inactive
same,outcome,[2],inactive
same,outcome,[4],inactive
same,outcome,[5],inactive
same,outcome,[6],inactive
same,outcome,[7],inactive
same,outcome,[8],inactive
same,outcome,[9],inactive
same,outcome,[10],inactive
same,outcome,[11],inactive
same,outcome,[12],inactive
same,outcome,[13],inactive
same,outcome,[15],inactive
same,outcome,[16],inactive
same,outcome,[17],inactive
same,outcome,[18],inactive
same,outcome,[20],inactive
Oc1ccc(C2(c3ccc(O)cc3)c3ccccc3-c3ccccc32)cc1,AC50,[1],8.42 µM (active)
same,outcome,[2],inactive
same,outcome,[3],inactive
same,outcome,[5],inactive
same,AC50,[6],13.6 µM (active)
same,outcome,[7],inactive
same,AC50,[8],17.2 µM (active)
same,outcome,[9],inactive
same,outcome,[10],inactive
same,outcome,[11],inactive
same,AC50,[12],5 µM (active)
same,AC50,[13],13.6 µM (active)
same,outcome,[14],inactive
same,outcome,[15],inactive
same,AC50,[16],19.1 µM (active)
same,AC50,[17],17.6 µM (active)
same,outcome,[18],inactive
same,outcome,[19],inactive
same,AC50,[20],9.82 µM (active)
CCCCCCCCCCCCCCCC[N+](C)(C)C,AC50,[1],48.9 µM (active)
same,AC50,[2],35.5 µM (active)
same,outcome,[3],inactive
same,outcome,[5],inactive
same,outcome,[6],inactive
same,outcome,[7],inactive
same,outcome,[8],inactive
same,AC50,[9],5.71 µM (active)
same,AC50,[10],138 µM (active)
same,outcome,[11],inactive
same,AC50,[12],9.16 µM (active)
same,outcome,[14],inactive
same,AC50,[15],24.5 µM (active)
same,AC50,[16],26 µM (active)
same,outcome,[17],inactive
same,outcome,[18],inactive
same,AC50,[19],53.4 µM (active)
same,AC50,[20],26.8 µM (active)
